# Assay results: PubChem BioAssay AID2284324 (EPA ToxCast)
# Results filed as inconclusive are left out. The source made the active and inactive calls. The calls were made as follows: active = hit-call score of the fitted dose curve at least 0.9, where 1 is the maximum; inconclusive = response in the unintended direction; inactive = score below 0.9.
# System: Japanese medaka Glucocorticoid Receptor (GR), gene 101170451
# Assay: ATG_jmGR_EcoTox2: Attagene TRANS-FACTORIAL EcoTox-2 HepG2 Assay for Japanese medaka Glucocorticoid Receptor (GR)
# Experimental: ATG_EcoTox2 is a cell-based, multiplexed assay created by modifying the existing Attagene TRANS-FACTORIAL system to include a panel of nuclear receptors from some or all the following species: human (Homo sapiens), african clawed frog (Xenopus laevis), rainbow trout (Oncorhynchus mykiss), japanese medaka (Oryzias latipes), and zebrafish (Danio rerio). The ECOTOX2-FACTORIAL format uses HepG2, a human liver cell line, with measurements taken at 24 hours after chemical dosing in a 24-well plate. ATG_jmGR_EcoTox2 is one of 29 assay components calculated in the ATG_EcoTox2 assay. It is designed to make measurements of mRNA induction, a form of inducible reporter, as detected with fluorescence intensity signals by Reverse transcription polymerase chain reaction (RT-PCR) and Capillary electrophoresis technology.The assay endpoint ATG_jmGR_EcoTox2 was analyzed in the positive analysis fitting direction relative to DMSO as the negative control and baseline of activity. Using a type of inducible reporter, measures of mRNA for gain-of-signal activity can be used to understand the reporter gene at the transcription factor-level as they relate to the gene for glucocorticoid receptor. Furthermore, this assay endpoint can be referred to as a primary readout, because this assay has produced multiple assay endpoints where this one serves a reporter gene function. To generalize the intended target to other relatable targets, this assay endpoint is annotated to the nuclear receptor intended target family, where the subfamily is steroidal.
# Human liver HepG2 cells are transiently transfected with multiple reporter transcription units (MRTUs) in 6-well plates using FuGene 6 reagent (Roche; 3 ml FuGene/1 mg DNA). The MRTU constructs are regulated by a cis-regulating element (promoter). Each RTU expresses a GAL4-UAS that regulates the transcription of a nearby target reporter gene sequence. A major difference between the CIS and TRANS system is that in CIS activities of endogenous TFs are measured, whereas the TRANS assay evaluates changes in activities of exogenous, chimeric NR-Gal4 proteins. […] At the end of 24 hour incubation, total RNA was isolated using TriZol reagent (Invitrogen). The isolated RNA is then reverse-transcribed using oligo(dT) primer and Mo-MLV reverse transcriptase (Invitrogen) with DNAse I (Ambion) treatment for 30 min. The one-tenth of the produced cDNA was amplified by PCR using Taq DNA polymerase (Invitrogen) and two reporter sequence-specific primers. The PCR products were fluorescently labeled by primer extension with 6-arboxyfluorescein (6-FAM) 5'-labeled reporter sequence-specific primer (2 min at 95 C, 20 s at 68 C and 10 min at 72 C) and these products were digested with 5U of HpaI (New England Biolabs) for 2h at 37 C. The fragments were purified using Qiaquick PCR columns (Qiagen), analyzed on an ABI 3130xL genetic analyzer (Applied Biosystems) with peak positions identified by using a set of X-rhodamine (ROX)-labeled MapMarker1000 molecular weight standards (BioVentures). The raw capillary electrophoresis data was processed using Attagraph software (Attagene).
SMILES,outcome,AC50
CC(C)(Oc1ccc(Cl)cc1)C(=O)O,inactive,
CC(C)(Oc1ccc(C2CC2(Cl)Cl)cc1)C(=O)O (stereo not drawn),inactive,
C[C@]12C=CC(=O)C=C1CC[C@@H]1[C@@H]2C(=O)C[C@@]2(C)[C@H]1CC[C@]2(O)C(=O)CO,inactive,
Cc1cccc(Nc2cc(Cl)nc(SCC(=O)O)n2)c1C,inactive,
Cc1ccc(C)c(OCCCC(C)(C)C(=O)O)c1,inactive,
CC(C)OC(=O)C(C)(C)Oc1ccc(C(=O)c2ccc(Cl)cc2)cc1,inactive,
CC(C)(Oc1ccc(CCNC(=O)c2ccc(Cl)cc2)cc1)C(=O)O,inactive,
C[C@@H]1C[C@H]2[C@@H]3CCC4=CC(=O)C=C[C@]4(C)[C@@]3(F)[C@@H](O)C[C@]2(C)[C@@]1(O)C(=O)COP(=O)(O)O,,14.8 nM (active)
